From the supplement of paper PMC10849652
About 8,800 targets were measured; listed, in parts, are those with a hit and a random draw of the rest. About 0.5% of all pairs of compound and target were hits. Values without a mark were called inactive.

What was measured:
Assay in all cases: log2 fold change, soluble protein after heating vs DMSO (PISA); higher = thermal stabilisation; K562 lysate, 10 uM; active = over 0.2 and 3.5 SD of the protein, either way, in both replicates (recomputed)
lapatinib = compound: CS(=O)(=O)CCNCc1ccc(-c2ccc3ncnc(Nc4ccc(OCc5cccc(F)c5)c(Cl)c4)c3c2)o1 [lapatinib]
Method in brief: (§1)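 Pellets of K562 cells were dounce-homogenised in PBS pH 7.4 with 1 mM MgCl2, and the crude extract was held at 1 mg/mL protein for a 30 min treatment with 10 μM compound. Aliquots were heated for 3 min over 48°C-58°C and pooled before NP-40 was added to 0.5% at 4°C. The supernatant from 21,000xg for 90 min was quantified by TMTpro 16plex LC-MS/MS with channel sums equalised. Values are reported from duplicates as log-two fold change in thermal stability relative to solvent controls.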

pictilisib = compound: CS(=O)(=O)N1CCN(Cc2cc3nc(-c4cccc5[nH]ncc45)nc(N4CCOCC4)c3s2)CC1 [pictilisib]
Method in brief: as §1

crizotinib = compound: C[C@@H](Oc1cc(-c2cnn(C3CCNCC3)c2)cnc1N)c1c(Cl)ccc(F)c1Cl [crizotinib]
Method in brief: as §1

[1] = compound: C[C@H](C1=CC=C(C=C1)C(=O)NC2=C3C=CNC3=NC=C2)N
Method in brief: as §1

duvelisib = compound: C[C@H](Nc1ncnc2nc[nH]c12)c1cc2cccc(Cl)c2c(=O)n1-c1ccccc1 [duvelisib]
Method in brief: as §1

gandotinib = compound: Cc1cc(Nc2cc(CN3CCOCC3)c3nc(C)c(Cc4ccc(Cl)cc4F)n3n2)n[nH]1 [gandotinib]
Method in brief: as §1

tozasertib = compound: Cc1cc(Nc2cc(N3CCN(C)CC3)nc(Sc3ccc(NC(=O)C4CC4)cc3)n2)n[nH]1 [tozasertib]
Method in brief: as §1

doramapimod = compound: Cc1ccc(-n2nc(C(C)(C)C)cc2NC(=O)Nc2ccc(OCCN3CCOCC3)c3ccccc23)cc1 [doramapimod]
Method in brief: as §1

bafetinib = compound: Cc1ccc(NC(=O)c2ccc(CN3CC[C@H](N(C)C)C3)c(C(F)(F)F)c2)cc1Nc1nccc(-c2cncnc2)n1 [bafetinib]
Method in brief: as §1

[2] = compound: Cc1cccc(CC(=O)N2CCc3c2ccc(-c2cn(C)c4ncnc(N)c24)c3F)n1
Method in brief: as §1

Chain of UniProt Q99961 (Q99961 whole entry, looked up): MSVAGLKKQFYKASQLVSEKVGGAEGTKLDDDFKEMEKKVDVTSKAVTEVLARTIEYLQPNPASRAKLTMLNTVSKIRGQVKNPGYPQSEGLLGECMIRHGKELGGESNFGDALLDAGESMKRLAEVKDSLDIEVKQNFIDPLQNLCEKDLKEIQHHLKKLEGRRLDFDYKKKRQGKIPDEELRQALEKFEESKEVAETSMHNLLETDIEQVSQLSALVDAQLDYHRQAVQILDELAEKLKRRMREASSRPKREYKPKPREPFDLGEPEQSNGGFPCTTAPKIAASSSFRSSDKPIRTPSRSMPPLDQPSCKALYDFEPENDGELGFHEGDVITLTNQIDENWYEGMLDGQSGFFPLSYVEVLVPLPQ
Chain of UniProt P51532 (P51532 whole entry, looked up): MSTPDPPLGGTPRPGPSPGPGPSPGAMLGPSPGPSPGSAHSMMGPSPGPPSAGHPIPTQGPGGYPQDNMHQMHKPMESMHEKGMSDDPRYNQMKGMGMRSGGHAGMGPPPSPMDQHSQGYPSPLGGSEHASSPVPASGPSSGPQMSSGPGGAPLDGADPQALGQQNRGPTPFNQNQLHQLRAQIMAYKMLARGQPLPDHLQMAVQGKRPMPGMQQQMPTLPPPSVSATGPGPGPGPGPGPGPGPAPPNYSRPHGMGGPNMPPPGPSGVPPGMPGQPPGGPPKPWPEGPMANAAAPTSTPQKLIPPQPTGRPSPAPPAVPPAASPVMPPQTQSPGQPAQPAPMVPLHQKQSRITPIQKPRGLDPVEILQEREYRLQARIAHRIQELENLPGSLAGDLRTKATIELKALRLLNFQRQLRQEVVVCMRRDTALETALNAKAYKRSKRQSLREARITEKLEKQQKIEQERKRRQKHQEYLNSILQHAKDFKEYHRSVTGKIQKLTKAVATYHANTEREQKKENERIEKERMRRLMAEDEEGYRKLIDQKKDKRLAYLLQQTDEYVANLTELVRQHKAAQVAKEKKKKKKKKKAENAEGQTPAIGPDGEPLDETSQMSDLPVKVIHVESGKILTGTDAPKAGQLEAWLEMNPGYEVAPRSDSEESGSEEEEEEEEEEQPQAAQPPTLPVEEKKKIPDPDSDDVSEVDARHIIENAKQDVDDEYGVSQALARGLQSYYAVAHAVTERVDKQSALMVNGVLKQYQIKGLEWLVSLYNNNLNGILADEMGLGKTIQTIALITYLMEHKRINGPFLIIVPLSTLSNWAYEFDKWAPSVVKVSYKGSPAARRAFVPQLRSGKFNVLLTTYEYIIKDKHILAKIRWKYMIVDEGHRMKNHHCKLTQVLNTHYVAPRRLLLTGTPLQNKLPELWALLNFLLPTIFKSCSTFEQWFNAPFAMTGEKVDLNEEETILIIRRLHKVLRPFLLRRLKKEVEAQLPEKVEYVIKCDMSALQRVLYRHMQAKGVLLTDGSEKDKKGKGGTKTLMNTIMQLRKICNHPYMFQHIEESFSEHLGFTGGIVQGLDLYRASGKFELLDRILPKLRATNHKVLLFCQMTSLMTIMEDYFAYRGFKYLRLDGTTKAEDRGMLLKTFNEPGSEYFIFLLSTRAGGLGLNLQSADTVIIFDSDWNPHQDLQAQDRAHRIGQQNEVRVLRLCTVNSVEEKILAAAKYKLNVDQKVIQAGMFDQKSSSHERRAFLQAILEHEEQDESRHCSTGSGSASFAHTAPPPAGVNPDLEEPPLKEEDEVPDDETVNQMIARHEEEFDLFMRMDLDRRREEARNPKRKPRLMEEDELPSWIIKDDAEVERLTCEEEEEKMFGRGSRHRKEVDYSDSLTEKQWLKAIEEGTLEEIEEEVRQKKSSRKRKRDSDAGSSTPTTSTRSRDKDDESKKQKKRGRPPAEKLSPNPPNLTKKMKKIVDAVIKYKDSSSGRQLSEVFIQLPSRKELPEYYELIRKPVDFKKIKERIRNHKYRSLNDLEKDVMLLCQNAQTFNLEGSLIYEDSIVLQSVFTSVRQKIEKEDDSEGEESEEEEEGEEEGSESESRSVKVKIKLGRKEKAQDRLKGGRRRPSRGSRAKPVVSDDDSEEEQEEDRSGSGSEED
Chain of UniProt Q15633 (Q15633 whole entry, looked up): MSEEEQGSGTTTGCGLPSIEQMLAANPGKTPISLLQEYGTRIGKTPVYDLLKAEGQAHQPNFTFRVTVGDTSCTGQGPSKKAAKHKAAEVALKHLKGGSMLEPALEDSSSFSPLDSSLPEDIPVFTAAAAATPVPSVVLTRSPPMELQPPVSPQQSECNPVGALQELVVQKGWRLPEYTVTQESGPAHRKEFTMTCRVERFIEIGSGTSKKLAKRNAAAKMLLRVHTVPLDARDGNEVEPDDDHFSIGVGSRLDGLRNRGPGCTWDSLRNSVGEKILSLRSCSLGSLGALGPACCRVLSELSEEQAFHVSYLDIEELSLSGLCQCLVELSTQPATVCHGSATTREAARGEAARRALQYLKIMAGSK
Chain of UniProt Q13586 (Q13586 whole entry, looked up): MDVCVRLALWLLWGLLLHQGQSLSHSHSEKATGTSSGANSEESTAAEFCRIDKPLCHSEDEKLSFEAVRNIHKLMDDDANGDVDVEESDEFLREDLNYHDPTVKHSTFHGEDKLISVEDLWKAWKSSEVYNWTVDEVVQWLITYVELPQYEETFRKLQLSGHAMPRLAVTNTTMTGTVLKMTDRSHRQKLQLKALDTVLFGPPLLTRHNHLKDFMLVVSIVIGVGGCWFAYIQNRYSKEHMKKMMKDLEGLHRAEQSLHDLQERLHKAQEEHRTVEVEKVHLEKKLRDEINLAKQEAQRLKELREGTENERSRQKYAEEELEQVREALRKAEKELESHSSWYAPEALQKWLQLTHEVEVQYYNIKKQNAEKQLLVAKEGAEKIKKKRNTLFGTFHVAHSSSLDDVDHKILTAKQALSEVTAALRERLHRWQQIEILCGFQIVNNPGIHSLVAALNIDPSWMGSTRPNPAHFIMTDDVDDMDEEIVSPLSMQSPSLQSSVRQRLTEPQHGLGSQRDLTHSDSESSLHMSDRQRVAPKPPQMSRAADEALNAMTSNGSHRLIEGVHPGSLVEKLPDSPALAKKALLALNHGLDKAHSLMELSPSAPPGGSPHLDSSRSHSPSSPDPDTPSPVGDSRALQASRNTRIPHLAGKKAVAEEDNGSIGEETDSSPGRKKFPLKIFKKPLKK
Chain of UniProt Q9UNE7 (Q9UNE7 whole entry, looked up): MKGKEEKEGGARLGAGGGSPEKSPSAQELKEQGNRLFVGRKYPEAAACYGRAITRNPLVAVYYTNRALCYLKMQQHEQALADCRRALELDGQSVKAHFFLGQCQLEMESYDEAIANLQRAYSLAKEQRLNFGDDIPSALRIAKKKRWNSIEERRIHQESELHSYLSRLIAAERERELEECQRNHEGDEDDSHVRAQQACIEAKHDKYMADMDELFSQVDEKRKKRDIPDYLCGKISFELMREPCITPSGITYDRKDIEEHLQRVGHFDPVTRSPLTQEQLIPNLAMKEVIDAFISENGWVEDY
Chain of UniProt Q8NB90 (Q8NB90 whole entry, looked up): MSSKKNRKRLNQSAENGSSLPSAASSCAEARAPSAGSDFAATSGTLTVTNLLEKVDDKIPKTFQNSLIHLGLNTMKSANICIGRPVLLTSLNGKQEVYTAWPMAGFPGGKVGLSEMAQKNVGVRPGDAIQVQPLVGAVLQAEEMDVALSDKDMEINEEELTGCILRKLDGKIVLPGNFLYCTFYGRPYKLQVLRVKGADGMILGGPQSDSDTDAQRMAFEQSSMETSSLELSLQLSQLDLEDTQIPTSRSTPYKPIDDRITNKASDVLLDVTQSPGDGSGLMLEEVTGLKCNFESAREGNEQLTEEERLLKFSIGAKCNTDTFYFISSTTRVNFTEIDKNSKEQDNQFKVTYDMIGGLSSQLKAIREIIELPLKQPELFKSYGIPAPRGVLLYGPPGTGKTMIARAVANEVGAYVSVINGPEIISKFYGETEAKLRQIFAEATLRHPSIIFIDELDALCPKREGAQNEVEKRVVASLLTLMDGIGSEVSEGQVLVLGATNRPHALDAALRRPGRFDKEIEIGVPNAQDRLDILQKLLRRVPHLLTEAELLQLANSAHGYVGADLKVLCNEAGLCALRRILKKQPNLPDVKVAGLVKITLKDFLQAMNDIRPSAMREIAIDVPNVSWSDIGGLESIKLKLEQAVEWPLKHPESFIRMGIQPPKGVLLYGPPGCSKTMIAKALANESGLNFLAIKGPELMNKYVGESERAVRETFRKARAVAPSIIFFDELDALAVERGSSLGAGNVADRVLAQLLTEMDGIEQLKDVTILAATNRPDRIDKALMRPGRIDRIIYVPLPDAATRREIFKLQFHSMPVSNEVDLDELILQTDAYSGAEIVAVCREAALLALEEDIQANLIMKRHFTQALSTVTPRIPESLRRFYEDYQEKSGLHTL
Chain of UniProt Q9H2D1 (Q9H2D1 whole entry, looked up): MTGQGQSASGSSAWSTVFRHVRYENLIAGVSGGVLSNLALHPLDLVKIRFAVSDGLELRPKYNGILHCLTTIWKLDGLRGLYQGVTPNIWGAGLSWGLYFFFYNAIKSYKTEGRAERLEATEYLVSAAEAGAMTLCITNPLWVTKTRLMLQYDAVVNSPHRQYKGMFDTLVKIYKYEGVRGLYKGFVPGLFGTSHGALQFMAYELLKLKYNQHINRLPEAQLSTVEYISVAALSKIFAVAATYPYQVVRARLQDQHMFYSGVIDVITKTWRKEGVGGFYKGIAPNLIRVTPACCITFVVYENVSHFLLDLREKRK
Chain of UniProt Q8IX90 (Q8IX90 whole entry, looked up): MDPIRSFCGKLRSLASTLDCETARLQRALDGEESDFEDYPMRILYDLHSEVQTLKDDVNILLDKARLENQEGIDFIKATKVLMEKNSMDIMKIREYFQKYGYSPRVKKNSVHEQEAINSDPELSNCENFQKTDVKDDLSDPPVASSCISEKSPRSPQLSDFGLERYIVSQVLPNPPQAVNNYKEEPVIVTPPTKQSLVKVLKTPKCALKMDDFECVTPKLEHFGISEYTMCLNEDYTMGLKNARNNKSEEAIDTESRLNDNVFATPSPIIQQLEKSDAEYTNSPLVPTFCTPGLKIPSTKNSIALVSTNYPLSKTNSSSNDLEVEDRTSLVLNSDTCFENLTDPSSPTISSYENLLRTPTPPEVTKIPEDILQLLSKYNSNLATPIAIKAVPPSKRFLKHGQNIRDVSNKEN

Target	log2 fold change (lapatinib)	log2 fold change (pictilisib)	log2 fold change (crizotinib)	log2 fold change [1]	log2 fold change (duvelisib)	log2 fold change (gandotinib)	log2 fold change (tozasertib)	log2 fold change (doramapimod)	log2 fold change (bafetinib)	log2 fold change [2]
TARBP2 (UniProt Q15633)	0.035	-0.098	-0.092	0.001	0.07	-0.08	-0.057	0.028	-0.028	0.022
SH3GL1 (UniProt Q99961)	0.013	0.005	-0.017	0.028	0.023	0.009	0.013	0.025	-0.001	-0.063
SULT1A1 (UniProt P50225)	0.023	-0.052	-0.074	-0.014	-0.009	-0.023	-0.002	-0.037	-0.025	0.046
SVIP (UniProt Q8NHG7)	0.005	-0.03	-0.037	0.027	-0.013	0.01	0.037	0.021	-0.008	0.032
SPATA5 (UniProt Q8NB90)	-0.017	-0.009	-0.046	-0.027	-0.015	-0.13	0.02	-0.017	-0.05	0.034
SLC27A2 (UniProt O14975)	0.063	-0.049	-0.092	-0.067	0.031	0.286	0.117	0.064	0.015	-0.014
SMAP2 (UniProt Q8WU79)	-0.017	-0.164	0.102	0.031	-0.008	-0.008	0.054	-0.019	0.051	-0.032
SYNE2 isoform 2 (UniProt Q8WXH0)	-0.082	-0.103	0.058	-0.93 (active)	0.073	0.296	-0.003	0.183	-0.194	0.397
SSBP3 (UniProt Q9BWW4)	0.039	-0.158	0.018	-0.014	0.019	-0.019	-0.041	0.014	-0.06	0.029
SPHK1 isoform 2 (UniProt Q9NYA1)	-0.039	0.001	-0.018	-0.028	0.013	0.033	0.122	0.073	-0.007	-0.041
SLC29A2 (UniProt Q14542)	-0.006	0.04	-0.068	-0.558 (active)	0.083	0.159	0.035	-0.023	0.045	0.146
SRGN (UniProt P10124)	0.016	-0.181	-0.054	-0.046	0.019	-0.097	0.008	-0.071	-0.17	0.192
SLC39A11 (UniProt Q8N1S5)	-0.054	0.081	0.081	-0.097	-0.002	0.1	0.178	-0.139	0.022	0.013
SF3B6 (UniProt Q9Y3B4)	-0.01	-0.083	-0.008	0.009	0.059	-0.069	-0.188	0.047	-0.009	-0.058
SLC38A10 (UniProt Q9HBR0)	0.006	-0.069	0.009	-0.136	0.018	0.068	-0.061	-0.087	-0.044	0.091
SLC25A32 (UniProt Q9H2D1)	-0.032	-0.005	-0.017	-0.151	-0.014	0.098	-0.038	-0.019	-0.022	0.1
SKA3 (UniProt Q8IX90)	0.009	-0.022	-0.029	-0.008	-0.022	-0.011	-0.008	0.002	0.027	0.034
SLC26A6 (UniProt Q9BXS9)	-0.009	0.05	-0.023	0.016	0.067	0.051	0.047	-0.003	-0.003	0.118
STUB1 (UniProt Q9UNE7)	-0.01	-0.012	-0.035	0.004	-0.01	-0.073	-0.006	0.019	-0.054	0.05
SMC3 (UniProt Q9UQE7)	0.007	0.006	0.011	0.037	-0.01	-0.013	0.001	-0.007	-0.021	-0.012
TAOK2 (UniProt Q9UL54)	-0.049	-0.054	-0.081	-0.136	-0.002	0.07	-0.026	0.046	-0.004	0.261
STIM1 (UniProt Q13586)	-0.056	-0.028	-0.053	0.145	-0.007	-0.095	0.032	0.044	-0.056	-0.037
SMARCA4 (UniProt P51532)	-0.029	-0.008	-0.01	-0.009	-0.003	-0.022	0.012	0.008	-0.008	0.054
SPR (UniProt P35270)	-0.015	0.472 (active)	0.276	-0.029	-0.059	0.467 (active)	0.025	-0.06	-0.09	-0.117
SMTN isoform 6 (UniProt P53814)	0.103	-0.042	-0.012	-0.06	0.033	0.032	0.019	0.006	0.059	0.028
SPATA5L1 (UniProt Q9BVQ7)	-0.017	0.011	-0.107	0.016	0.001	-0.076	0.013	-0.035	-0.001	0.049
SYF2 (UniProt O95926)	0.026	0.003	-0.008	-0.023	-0.144	0.055	-0.066	0.04	-0.026	-0.016
SLC7A5 (UniProt Q01650)	-0.004	0.026	-0.069	-0.308 (active)	0.051	0.201 (active)	-0.012	0.019	0.046	0.129
STOML2 (UniProt Q9UJZ1)	0.013	-0.021	0.028	0.089	0.035	0.015	0.012	-0.032	0.033	-0.023
TAPT1 (UniProt Q6NXT6)	-0.007	0.025	-0.044	-0.196	0.012	0.057	0.031	0.024	0.01	0.093
